From PubChem BioAssay (EPA / NIEHS) come the findings set out here.

In general, AC50 refers to the midpoint of the concentration-response curve, whichever way the signal moves.

The structures appear in SMILES notation. Active and inactive are the calls of the source. The calls were made as follows: active = hit-call score of the fitted dose curve at least 0.9, where 1 is the maximum; inactive = score below 0.9.

Read-out in one experiment: not listed separately
As to the kind of experiment: BSK_3C_Vis: BioMAP Diversity Plus: 3C Assay for Morphology Visualization (AID 2283025).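 Also: fitted both ways so gain or loss versus DMSO counts.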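 As to AC50: light microscopy image of cell morphology used as background control; cells imaged 24 h after dosing.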 The settings on record: primary human endothelial cells (HUVEC). The method in brief: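 Light-microscopy morphology readout, 24 h exposure, human primary umbilical vein endothelium; analysed relative to DMSO with bidirectional fitting.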
`CN(C)C(=O)NC1(c2ccccc2)CCN(CCC[C@]2(c3ccc(Cl)c(Cl)c3)CCCN(C(=O)c3ccccc3)C2)CC1`: the AC50 was 9.81 µM (active).

On to `CCCCOC(=O)CCCCC(=O)OCCCC`, for which the result was inactive.

Turning to `C=CCCCCCCCCCCCC`, the outcome was inactive.

As to `Nc1nc(Cl)nc2c1ncn2[C@H]1C[C@H](O)[C@@H](CO)O1`, the AC50 is 38.6 µM (active).

For `Cc1ccc(C(C)(C)C)c(O)c1`, the result was inactive.

Consider `Oc1ccccc1O`, for which the outcome was inactive.

Consider `CCCCC(CC)COC(=O)CCCCCCCC(=O)OCC(CC)CCCC` (stereo unspecified), for which the outcome was inactive.

With `CC(=O)[C@@]1(O)CC[C@H]2[C@@H]3CCC4=CC(=O)CC[C@]4(C)[C@H]3CC[C@@]21C`, the result was inactive.

Take `CCCCCCCCCCCCCCOS(=O)(=O)O`: the outcome was inactive.

On to `O=C(O)c1cccnc1`, for which the outcome was inactive.

`Nc1nc(=S)c2[nH]cnc2[nH]1`: the outcome was inactive.

`CCN(CC)CCOc1ccc(C(=C(Cl)c2ccccc2)c2ccccc2)cc1`: the concentration at half-maximal activity (AC50) is 6.1 µM (active).

In the case of `CCCCc1nc2cccnc2n1Cc1ccc(-c2ccccc2-c2nnn[nH]2)cc1`, the outcome was inactive.

`CC(C)c1cccc(C(C)C)c1`: the result was inactive.

With `O=C1O[C@H]([C@H](O)CO)C(O)=C1O`, the outcome was inactive.

Regarding `O=[Si]=O`, the result was inactive.

With `CC(=O)O`, the result was inactive.

For `CS(=O)(=O)c1ccc([C@@H](C[C@H]2CCC(=O)C2)C(=O)Nc2cnccn2)cc1Cl`, the outcome was inactive.

As to `CC(C)(O)c1ccc(CNC(=O)c2cccnc2Oc2ccc(F)cc2)cc1`, the outcome was inactive.

`O=NO`: the outcome was inactive.

As for `CC(=O)O[C@]1(C(C)=O)CC[C@H]2[C@@H]3C=C(Cl)C4=CC(=O)[C@@H]5C[C@@H]5[C@]4(C)[C@H]3CC[C@@]21C`, the result was inactive.

As for `CCCCC(CC)CO` (stereo unspecified), the outcome was inactive.

For the molecule `COc1ccc(OC(F)(F)F)cc1CN[C@H]1CCCN[C@H]1c1ccccc1`, the AC50 was 3.29 µM (active).

With `CCc1nc(N)nc(N)c1-c1ccc(Cl)cc1`, the result was inactive.

Consider `O=C1CCCCC1`, for which the result was inactive.

Consider `O=C(O)CN(CC(=O)O)CC(=O)O`, for which the outcome was inactive.

Turning to `CC(=O)OC1CC(C)OC(C)O1` (stereo unspecified), the result was inactive.

Consider `CCCC[C@H]1CN(CC2CCOCC2)C(=O)OC12CCN(C1(C)CCN(C(=O)c3c(C)ncnc3C)CC1)CC2`, for which the outcome was inactive.

Read-out in a further experiment: Pselectin, SELP (gene 6403)
The experiment is described as follows: BSK_4H_Pselectin: BioMAP Diversity Plus: 4H Assay for Pselectin Biomarker Activity (AID 2283026). The settings on record: primary human endothelial cells (HUVEC); actives raise or lower the signal. The method in brief: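 Bidirectional fits against DMSO gave the endpoint. Cells: primary human umbilical vein endothelium, chemical-treated for 24 h before ELISA detection of P-selectin.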
`CN(C)C(=O)NC1(c2ccccc2)CCN(CCC[C@]2(c3ccc(Cl)c(Cl)c3)CCCN(C(=O)c3ccccc3)C2)CC1`: the result was inactive.

Turning to `CCCCOC(=O)CCCCC(=O)OCCCC`, the outcome was inactive.

As for `C=CCCCCCCCCCCCC`, the result was inactive.

`Nc1nc(Cl)nc2c1ncn2[C@H]1C[C@H](O)[C@@H](CO)O1`: the result was inactive.

`Cc1ccc(C(C)(C)C)c(O)c1`: the result was inactive.

For the molecule `Oc1ccccc1O`, the AC50 was 9.58 µM (active).

For the molecule `CCCCC(CC)COC(=O)CCCCCCCC(=O)OCC(CC)CCCC` (stereo unspecified), the outcome was inactive.

Turning to `CC(=O)[C@@]1(O)CC[C@H]2[C@@H]3CCC4=CC(=O)CC[C@]4(C)[C@H]3CC[C@@]21C`, the outcome was inactive.

Consider `CCCCCCCCCCCCCCOS(=O)(=O)O`, for which the result was inactive.

Regarding `O=C(O)c1cccnc1`, the result was inactive.

In the case of `Nc1nc(=S)c2[nH]cnc2[nH]1`, the outcome was inactive.

Turning to `CCN(CC)CCOc1ccc(C(=C(Cl)c2ccccc2)c2ccccc2)cc1`, the AC50 is 8.24 µM (active).

For the molecule `CCCCc1nc2cccnc2n1Cc1ccc(-c2ccccc2-c2nnn[nH]2)cc1`, the result was inactive.

For `CC(C)c1cccc(C(C)C)c1`, the outcome was inactive.

Turning to `O=C1O[C@H]([C@H](O)CO)C(O)=C1O`, the result was inactive.

As to `O=[Si]=O`, the result was inactive.

Turning to `CC(=O)O`, the outcome was inactive.

Regarding `CS(=O)(=O)c1ccc([C@@H](C[C@H]2CCC(=O)C2)C(=O)Nc2cnccn2)cc1Cl`, the outcome was inactive.

Consider `CC(C)(O)c1ccc(CNC(=O)c2cccnc2Oc2ccc(F)cc2)cc1`, for which the result was inactive.

In the case of `O=NO`, the outcome was inactive.

Regarding `CC(=O)O[C@]1(C(C)=O)CC[C@H]2[C@@H]3C=C(Cl)C4=CC(=O)[C@@H]5C[C@@H]5[C@]4(C)[C@H]3CC[C@@]21C`, the result was inactive.

`CCCCC(CC)CO` (stereo unspecified): the result was inactive.

As to `COc1ccc(OC(F)(F)F)cc1CN[C@H]1CCCN[C@H]1c1ccccc1`, the outcome was inactive.

On to `CCc1nc(N)nc(N)c1-c1ccc(Cl)cc1`, for which the outcome was inactive.

Turning to `O=C1CCCCC1`, the outcome was inactive.

As for `O=C(O)CN(CC(=O)O)CC(=O)O`, the result was inactive.

Consider `CC(=O)OC1CC(C)OC(C)O1` (stereo unspecified), for which the outcome was inactive.

As to `COC(=O)[C@H]1[C@H]2C[C@@H]3c4[nH]c5cc(OC)ccc5c4CCN3C[C@H]2C[C@@H](OC(=O)c2cc(OC)c(OC)c(OC)c2)[C@@H]1OC`, the AC50 is 25.6 µM (active).

On to `CCCC[C@H]1CN(CC2CCOCC2)C(=O)OC12CCN(C1(C)CCN(C(=O)c3c(C)ncnc3C)CC1)CC2`, for which the result was inactive.

Read-out in the next experiment: not listed separately
As to the kind of experiment: BSK_4H_SRB: Viability Assessment in the BioMAP Diversity Plus: 4H Assay (AID 2283027).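 Also: cells exposed to compound for 24 h before staining.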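 As to AC50: curves fitted both ways versus DMSO so AC50 may be loss or gain.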 As to conditions: primary human endothelial cells (HUVEC). Put shortly:
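HUVEC, 24 h post-dose; 10% TCA fix, 0.1% SRB stain, A560 nm. Total protein = overt cytotoxicity, parallel to biomarker read. Bidirectional fit vs DMSO baseline.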
As to `CN(C)C(=O)NC1(c2ccccc2)CCN(CCC[C@]2(c3ccc(Cl)c(Cl)c3)CCCN(C(=O)c3ccccc3)C2)CC1`, the result was inactive.

Regarding `CCCCOC(=O)CCCCC(=O)OCCCC`, the outcome was inactive.

For `C=CCCCCCCCCCCCC`, the result was inactive.

On to `Nc1nc(Cl)nc2c1ncn2[C@H]1C[C@H](O)[C@@H](CO)O1`, for which the outcome was inactive.

Regarding `Cc1ccc(C(C)(C)C)c(O)c1`, the result was inactive.

Turning to `Oc1ccccc1O`, the AC50 was 5.94 µM (active).

For the molecule `CCCCC(CC)COC(=O)CCCCCCCC(=O)OCC(CC)CCCC` (stereo unspecified), the result was inactive.

In the case of `CC(=O)[C@@]1(O)CC[C@H]2[C@@H]3CCC4=CC(=O)CC[C@]4(C)[C@H]3CC[C@@]21C`, the outcome was inactive.

For `CCCCCCCCCCCCCCOS(=O)(=O)O`, the outcome was inactive.

As for `O=C(O)c1cccnc1`, the outcome was inactive.

In the case of `Nc1nc(=S)c2[nH]cnc2[nH]1`, the result was inactive.

In the case of `CCN(CC)CCOc1ccc(C(=C(Cl)c2ccccc2)c2ccccc2)cc1`, the AC50 is 13.1 µM (active).

In the case of `CCCCc1nc2cccnc2n1Cc1ccc(-c2ccccc2-c2nnn[nH]2)cc1`, the outcome was inactive.

On to `CC(C)c1cccc(C(C)C)c1`, for which the result was inactive.

For `O=C1O[C@H]([C@H](O)CO)C(O)=C1O`, the outcome was inactive.

As to `O=[Si]=O`, the result was inactive.

As for `CC(=O)O`, the result was inactive.

As to `CS(=O)(=O)c1ccc([C@@H](C[C@H]2CCC(=O)C2)C(=O)Nc2cnccn2)cc1Cl`, the outcome was inactive.

On to `CC(C)(O)c1ccc(CNC(=O)c2cccnc2Oc2ccc(F)cc2)cc1`, for which the outcome was inactive.

For the molecule `O=NO`, the result was inactive.

In the case of `CC(=O)O[C@]1(C(C)=O)CC[C@H]2[C@@H]3C=C(Cl)C4=CC(=O)[C@@H]5C[C@@H]5[C@]4(C)[C@H]3CC[C@@]21C`, the result was inactive.

As to `CCCCC(CC)CO` (stereo unspecified), the outcome was inactive.

As for `COc1ccc(OC(F)(F)F)cc1CN[C@H]1CCCN[C@H]1c1ccccc1`, the AC50 is 14.3 µM (active).

For `CCc1nc(N)nc(N)c1-c1ccc(Cl)cc1`, the result was inactive.

For the molecule `O=C1CCCCC1`, the result was inactive.

On to `O=C(O)CN(CC(=O)O)CC(=O)O`, for which the outcome was inactive.

Consider `CC(=O)OC1CC(C)OC(C)O1` (stereo unspecified), for which the outcome was inactive.

Regarding `COC(=O)[C@H]1[C@H]2C[C@@H]3c4[nH]c5cc(OC)ccc5c4CCN3C[C@H]2C[C@@H](OC(=O)c2cc(OC)c(OC)c(OC)c2)[C@@H]1OC`, the AC50 is 22.5 µM (active).

For the molecule `CCCC[C@H]1CN(CC2CCOCC2)C(=O)OC12CCN(C1(C)CCN(C(=O)c3c(C)ncnc3C)CC1)CC2`, the outcome was inactive.
